Lassa entry inh: Lassa virus entry inhibition. Potency, µM (doses to about 37.9 µM), hits mostly inhibitors. Lassa virus pseudotype entry inhibition, cell reporter. hit rate 1.2% among 300,000. AID 540256; calls by dose curve; tested in HEK293 cells; further: nearly all actives have a fitted effect of over 50% in size
HCV inhibitor: inhibitors of hepatitis C virus infection; Potency, µM (top dose mostly 41.8 µM), actives largely listed as inhibitors; hit rate 3.4% among 340,000; AID 651820; Huh7.5.1 HCVcc-Cre infection, luciferase reporter, 44 h; active means well fitted inhibition curve with a large enough effect; inconclusive means small, poorly fitted or top-dose-only effect, or another doubt; inactive means no such curve, though single readings can be large or run the other way
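Reporter virus HCVcc-Cre (~0.5 moi) infects cells exposed to compound; seeding density 1,000 cells/well with 4 h settling beforehand. Luminescence, 15 sec read, taken 44 h post-infection following a 15 min RT substrate incubation.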
HCMV antiviral: inhibitors of human cytomegalovirus; HFF cells, HCMV-luciferase reporter, 72 h; stronger effect = lower value; AID 1259415; activity change, negative = inhibition, % at 57.5 µM; hit rate 4.5% among 410,000; in the data active means activity change below about -60%; inconclusive means no clear call, values can overlap the other calls; inactive means above about -39%
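Two-dose cell screen: HFF monolayers treated with compounds and infected with luciferase-expressing HCMV at 1 PFU/cell, 72 h at 37C, then lysed for luciferase measurement.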
MARV entry inh: inhibitors of Marburg virus binding or cell entry; AID 540276; hit rate 1.8% among 300,000; Marburg virus pseudotyped entry inhibition, cell reporter; Potency, µM (top dose mostly 37.8 µM), hits mostly inhibitors; calls by dose curve; tested in HEK293 cells
VACV mCherry inh: vaccinia inhibition (mCherry reporter); Vaccinia virus mCherry reporter infection, fluorescence; Potency, µM (doses to about 36.5 µM), most hits filed as inhibitors; hit rate 0.63% among 310,000; AID 720579; calls by dose curve; tested in A549 cells; further: nearly all actives have a fitted effect of over 35% in size
VACV Venus inh: inhibitors of vaccinia virus (Venus reporter); Vaccinia virus Venus reporter expression, fluorescence; hit rate 0.46% among 330,000; Potency, µM (doses to about 36.5 µM), hits mostly inhibitors; calls by dose curve; tested in A549 cells; further: nearly all actives have a fitted effect of over 30% in size
Hits are given with their value; - = inactive; ? = inconclusive; . = no result given; [ ] = remark or other dose. Most compounds without a hit are left out; they make up all but 7.8% or so of the library.

SMILES	Lassa entry inh	HCV inhibitor	HCMV antiviral	MARV entry inh	VACV mCherry inh	VACV Venus inh
CCCOc1ccc(C(=O)NCC(c2ccc(OC)cc2)N2CCCCC2)cc1 (stereo not drawn)	-	.	-	?	-	-
O=[N+]([O-])c1cccc(CSC2=NCCN2S(=O)(=O)c2ccccc2)c1	.	-	-74	.	.	.
Cc1cccc(CCNC(=O)c2cc(S(=O)(=O)N3CCCC3)cn2C)c1	.	8.91µM	-	.	-	-
CSc1ccccc1C(=O)NCCc1ccc(S(=O)(=O)N2CCCCC2)cc1	-	-	-102.2	-	.	.
Cn1c(=O)c2c(n3c4ccccc4nc13)NC(=O)CC2c1ccccc1F (stereo not drawn)	-	.	-	.	-	-
CCCCc1ccc(NC(=S)NCc2cccnc2)cc1	-	?	-77.0	-	-	-
O=C(Nc1cccnc1)c1cccc(-c2cc3ccccc3oc2=O)c1	-	-	-	-	-	-
CCC1CCCCN1C(=O)Cn1c(=O)n(CCCCCC(=O)NCc2ccc(F)cc2)c(=O)c2sccc21 (stereo not drawn)	-	.	-	-	-	-
N=c1c2c(-c3ccccc3)c(-c3ccccc3)n(Cc3ccccc3)c2ncn1CCCn1ccnc1	?	0.5µM	-74	?	.	14µM
CCN(CC)c1ccc(CNCCc2ccc(F)cc2)cc1	?	?	-	?	10µM	-
O=C(CN(c1ccccc1)S(=O)(=O)c1ccccc1)Nc1ccccc1C(=O)NCc1ccco1	?	?	-62	?	-	-
COc1cc2c(cc1NC(=O)CN1C(=O)NC3(CCc4ccccc43)C1=O)oc1ccccc12 (stereo not drawn)	?	?	-	12µM	10µM	?
CCCCC(=O)Nc1nc(C)c(-c2csc(Nc3cc(OC)ccc3OC)n2)s1	.	10µM	-	.	1.12µM	?
COc1ccc([C@]23Cc4c(ccc5ccccc45)[C@H](O2)c2c(cc(-c4ccccc4)oc2=O)O3)cc1	.	.	.	-	.	.
O=C(Cn1cc(COc2ccc3ccc(=O)oc3c2)nn1)c1ccc(O)cc1	?	2.5µM	-	.	-	-
CCOc1ccc(-c2nnc(SCC(=O)Nc3cccc(C#N)c3)o2)cc1	-	.	-	-	-	-
COc1ccc(CNC(=O)Cn2nc(C(F)(F)F)c(Br)c2C)cc1	.	-	-	.	.	.
COc1ccc(OC)c(S(=O)(=O)N(C)CC(=O)N2CCN(c3cccc(Cl)c3)CC2)c1	-	-	-103.3	?	.	-
CCCCC(=O)N1CCN(c2nc(-c3ccc(F)cc3)cs2)CC1	-	?	-	-	-	-
Cc1nc(NC(=O)c2ccccc2)sc1-c1csc(NCc2ccccc2)n1	-	?	?	?	?	-
COc1cc(NC(=O)Cn2nc(C(F)(F)F)c(Br)c2C)cc([N+](=O)[O-])c1	-	-	-96	?	-	?
CC1CCc2sc(C(=O)NC3CCN(Cc4ccccc4)CC3)cc2C1 (stereo not drawn)	.	11.2µM	?	.	.	.
Cn1cccc1-c1cc(C(=O)N/N=C/c2cc(Br)ccc2O)[nH]n1	?	5µM	-95	?	?	-
CNS(=O)(=O)c1cc(N(C)S(=O)(=O)c2ccc(C)cc2)c(C)cc1C	-	-	?	?	-	-
CCCNc1nc(=S)n(-c2ccccc2)c(C)c1C(C)=O	-	-	?	-	-	-
SMILES	Lassa entry inh	HCV inhibitor	HCMV antiviral	MARV entry inh	VACV mCherry inh	VACV Venus inh
O=S(=O)(NC1CCCC1)c1ccc(S(=O)(=O)N2CCCN(Cc3ccccc3)C2)cc1	?	?	-	5.8µM	.	.
Cc1nn(CC(=O)NC2CC2)c(=O)c2cc3ccccc3n12	.	.	-	-	-	-
Nc1ccc(-c2cc3ccccc3oc2=O)cc1	0.71µM	-	?	?	-	-
CN(Cc1ccccc1)C(=O)CN1C(=O)COc2ccc(S(=O)(=O)N3CCCC3)cc21	-	-	-	-	-	-
COC(=O)C1=C(C)N(CC(C)C)C(=O)/C1=C\c1cccs1	-	16µM	-	-	-[1.46 µM]	-
COc1ccc(OCCN2CCN(C(=O)c3ccc(OC(F)F)c(OC)c3)CC2)cc1	-	?	-62.8	?	-	-
CCN1CCN(C(=O)c2ccccc2N(Cc2ccccc2)S(=O)(=O)c2ccc(C)cc2)CC1	?	?	-	5.8µM	.	.
Cc1cc(Cl)ccc1OCC(=O)OCC(=O)NC1CCCC1	-	-	-	-	-	-
COc1ccc(NC(=O)Cn2c(=O)n(Cc3ccco3)c(=O)c3oc4ccccc4c32)cc1Cl	-	.	-	.	-	-
Cc1ccc(-n2c(C)cc(/C=c3/sc4nc5ccccc5n4c3=O)c2C)cc1	?	-	.	0.282µM	.	-
Cc1cccc(N/N=C(\C(N)=O)C2=NC(C)(C)Cc3ccccc32)c1	6.3µM	11µM	-98	?	?	?
Cc1cc2ccccc2c[n+]1C1CCCCC1	.	.	.	.	-	-
CCOc1cc(CNCc2ccccc2)ccc1OCC(=O)NC1CCCCC1	-	2.51µM	-	?	-	-
COc1cc2c(cc1NC(=O)CCCN1C(=O)CCC1=O)oc1ccccc12	-	11µM	-	-	-	-
O=c1[nH]c2ccccc2n1C1CCN(C(c2cccc3ccccc23)c2nnnn2Cc2ccccc2)CC1 (stereo not drawn)	.	.	-75	.	-	-
COc1ccc(OCCN2CCN(C(=O)c3ccc(OC)cc3)CC2)cc1	?	10µM	-89.7	?	-	-
O=C(Cc1ccccc1)N1CCN(Cc2ccc([N+](=O)[O-])cc2)CC1	-	-	?	?	.	.
COc1ccc(-c2ccc3c(c2)CN(c2cccc(Cl)c2)Cc2cnnn2-3)cc1	.	.	-102	.	-	-
Cc1ccc(C(=O)NCCc2nnc3n2CCN(Cc2ccc4ccccc4c2)CC3)c(C)c1	.	.	.	.	-	-
O=C(Cc1ccccc1)Nc1ccccc1Sc1ccccc1	-	-	-	-	-	-
Cc1ccc(S(=O)(=O)N(Cc2ccccc2)c2ccccc2C(=O)NCc2ccco2)cc1	?	?	-	?	-	-
Cc1cccc(N2CCN(C(=O)c3c(-c4ccccc4)noc3C)CC2)c1C	?	?	-	2.51µM	?	-
COc1cc([N+](=O)[O-])ccc1NC(=O)CC1SC(=Nc2ccc(F)cc2)N(CCC2=CCCCC2)C1=O (stereo not drawn)	3.16µM	?	-98.7	?	-	-
COC(=O)C1=C(C)N(Cc2cccnc2)C(=O)/C1=C\c1sccc1C	-	11µM	-	-	?	-
Cc1cc(Cl)c(S(=O)(=O)N2CCCCCC2)cc1OCC(=O)NC1CCCCC1	-	-	?	-	.	.
SMILES	Lassa entry inh	HCV inhibitor	HCMV antiviral	MARV entry inh	VACV mCherry inh	VACV Venus inh
COc1ccc(-c2c(C#Cc3ccsc3)c3cc(-c4ccc5c(c4)OCCO5)ccc3n2C)cc1	.	-	-	.	-	-
O=C1Nc2ccccc2/C1=C/c1ccccc1F	-	?	-	-	-	-
CCN1C[C@@H]2[C@@H]3C(=O)N(Cc4ccccc4)C(=O)[C@@H]3[C@](C)(C(=O)OC)N2C1=NC1CCCCC1	.	?	-	.	-	-
O=C1Nc2ccccc2/C1=C\c1cccn1-c1ccc(OC(F)(F)F)cc1	-	0.562µM	-	-	.	.
O=c1[nH]c(=O)n(Cc2ccccc2)c(O)c1C=NCCCn1ccnc1	?	-	-	?	.	-
COc1cc(=O)n2c(c1C(=O)N(C)Cc1nccs1)CCN(Cc1cccc(F)c1F)CC2	.	.	.	.	-	-
CC(=O)N1CCN(c2ccc(NC(=O)c3ccc([N+](=O)[O-])o3)cc2Cl)CC1	?	?	-98.4	?	?	?
Cc1c(C(=O)N2CCCCC2)sc2ncnc(NCCN(C)C)c12	.	.	.	.	-	-
